The text below walks through data of paper PMC11062922 (Nature Chemical Biology, 2023).

Like-named read-outs stand apart in the source and are kept apart here.

Holding throughout (parameters): species or system human, MV4-11 + K-562 + COLO205 + SK-N-BE2 + OVCAR-8
For one experiment, the system named is LIMK1. To be noted: read-out: apparent Kd, n = 1.
For the next experiment, the system named is DCTPP1. To be noted: read-out: apparent Kd, compound concentrations: 100 nM and 1000 nM (sheet 'Samples'), n = 1.
The test system of the next experiment is BMPR2. To be noted: read-out: apparent Kd, compound concentrations: 100 nM and 1000 nM (sheet 'Samples'), n = 1.
A further experiment relates to EPHA7. To be noted: read-out: apparent Kd; compound concentrations: 100 nM and 1000 nM (sheet 'Samples'), CATDS: 1.2240200797628401E-2; n = 1.
Another experiment relates to GRK6. To be noted: read-out: apparent Kd, n = 1.
For a further experiment, the system named is MST1R. To be noted: read-out: apparent Kd, n = 1.
In the next experiment the test system is SIK3. To be noted: read-out: apparent Kd, n = 1.
A further experiment has as its system TAOK3. To be noted: read-out: apparent Kd, n = 1.
A further experiment concerns ADCK3. To be noted: read-out: apparent Kd, n = 1.
The next experiment relates to ACOX1. To be noted: read-out: apparent Kd, compound concentrations: 100 nM and 1000 nM (sheet 'Samples'), n = 1.
For another experiment, the system named is PDXK. To be noted: read-out: apparent Kd, compound concentrations: 100 nM and 1000 nM (sheet 'Samples'), n = 1.
The test system of the next experiment is ACAD8. To be noted: read-out: apparent Kd; compound concentrations: 100 nM and 1000 nM (sheet 'Samples'), CATDS: 9.2281876473195495E-2; n = 1.
Another experiment deals with VDAC3. To be noted: read-out: apparent Kd, n = 1.
The test system of a further experiment is NEK3. To be noted: read-out: apparent Kd, n = 1.
The next experiment relates to MAP2K6. To be noted: read-out: apparent Kd, n = 1.
Setting [1] is: compound concentrations:100 nM and 1000 nM (sheet 'Samples').

Regarding `COc1cc(Nc2nccc(N3CCC(NC(=O)c4cccc(NC(C)=O)c4)C3)n2)cc(OC)c1OC` (stereo not shown) [GSK1379754A], in the experiment on LIMK1 (compound concentrations: 100 nM and 1000 nM (sheet 'Samples'), CATDS: 8.2781561075995602E-2), the potency estimated from few doses was 1830 nM.

Take `O=C1N=C(NCc2cccs2)O/C1=C\c1ccc2ncccc2c1` [RO4624208-000]: the potency estimated from few doses in the experiment with DCTPP1 (CATDS: 5.0969349281877803E-2) is 1270 nM.

With `c1ccc(-c2n[nH]cc2Nc2ccnc3ccccc23)nc1` [GW694077X], in the experiment on DCTPP1 (CATDS: 2.52871729428043E-2), the potency estimated from few doses was 1400 nM.

For `O=C(O)C(F)(F)F.O=c1[nH]ccc2nc(N[C@@H]3CCNC3)nc(Nc3ccc4c(c3)S(=O)(=O)CC4)c12` [GSK2181306A], the potency estimated from few doses in the experiment on BMPR2 (CATDS: 3.4513086619766098E-2) is 68.7 nM.

`CCn1c(-c2cccnc2O)nc2cnccc21` [SB-736715]: the potency estimated from few doses in the experiment with EPHA7 is 2080 nM; with GRK6 (compound concentrations: 100 nM and 1000 nM (sheet 'Samples'), CATDS: 1.19944612945155E-2), 2190 nM; in the experiment with MST1R (compound concentrations: 100 nM and 1000 nM (sheet 'Samples'), CATDS: 1.2580908946689701E-2), 1930 nM.

In the case of `O=C(O)C(F)(F)F.O=C(O)C(F)(F)F.O=c1[nH]ccc2nc(N[C@@H]3CCCNC3)nc(Nc3ccc(S(=O)(=O)N4CCOCC4)cc3)c12.O=c1[nH]ccc2nc(N[C@@H]3CCCNC3)nc(Nc3ccc(S(=O)(=O)N4CCOCC4)cc3)c12` [GSK2177277A], the potency estimated from few doses in the experiment with BMPR2 (CATDS: 8.2432165271610295E-3) was 514 nM; in the experiment with MST1R (compound concentrations: 100 nM and 1000 nM (sheet 'Samples'), CATDS: 6.3226356559210701E-3), 1690 nM; in the experiment on SIK3 (compound concentrations: 100 nM and 1000 nM (sheet 'Samples'), CATDS: 6.8651363479693096E-3), 1090 nM; in the experiment with TAOK3 (compound concentrations: 100 nM and 1000 nM (sheet 'Samples'), CATDS: 6.2703295867196796E-3), 1770 nM.

For `CS(=O)(=O)Nc1cccc(-c2ccc3c(NC(=O)C4CC4)n[nH]c3c2)c1` [SB-742864], the potency estimated from few doses in the experiment with ADCK3 (compound concentrations: 100 nM and 1000 nM (sheet 'Samples'), CATDS: 0.16822822033669799) is 659 nM.

Turning to `CCN(CC)Cc1ccc(Nc2nccc(-c3cnn4ncccc34)n2)cc1` [GW780056X], the potency estimated from few doses in the experiment on ACOX1 (CATDS: 2.3991726091544201E-2) is 753 nM; with PDXK (CATDS: 2.0244692732670499E-2) it was 1270 nM.

Turning to `COc1ccc(-c2cc3c(N)ncnc3o2)cc1` [GW642138X], the potency estimated from few doses is 2170 nM in the experiment on ACAD8; 2060 nM with VDAC3 (compound concentrations: 100 nM and 1000 nM (sheet 'Samples'), CATDS: 9.45617395095774E-2).

With `c1cnn2ncc(-c3ccnc(Nc4ccc5c(c4)OCCO5)n3)c2c1` [GW806290X], the potency estimated from few doses in the experiment on NEK3 (compound concentrations: 100 nM and 1000 nM (sheet 'Samples'), CATDS: 2.00420212482838E-2) is 2000 nM.

Take `COC(=O)c1cccc(NC(=O)NC2CCN(c3ccnc(Nc4cc(OC)c(OC)c(OC)c4)n3)C2)c1` (stereo not shown) [GSK1379767A]: the potency estimated from few doses with ADCK3 (compound concentrations: 100 nM and 1000 nM (sheet 'Samples'), CATDS: 9.7786771136585404E-2) was 1860 nM; in the experiment on VDAC3 (compound concentrations: 100 nM and 1000 nM (sheet 'Samples'), CATDS: 0.107496122866376), 1480 nM.

With `CCn1c(-c2nonc2N)nc2c(C#CC(C)(C)O)nc(O[C@@H](CN)c3ccccc3)cc21.O=C(O)C(F)(F)F` [GSK1007102B], the potency estimated from few doses in the experiment on ADCK3 (setting [1]) is 1060 nM; in the experiment on MAP2K6 (setting [1]), 1690 nM.

As to `CN(C)CC(O)COc1ccc(Nc2nccc(-c3cnn4nc(N5CCOCC5)ccc34)n2)cc1` (stereo not shown) [GW767488X], in the experiment on NEK3 (setting [1]), the potency estimated from few doses is 467 nM.

Regarding `O=C1N=C(NCCCc2ccccc2)S/C1=C\c1ccc2ncccc2c1` [RO4493941-000], the potency estimated from few doses in the experiment on ADCK3 (compound concentrations: 100 nM and 1000 nM (sheet 'Samples'), CATDS: 7.1008465963160003E-2) is 940 nM.

In the case of `COc1cc[nH]c1/C=C1\C(=O)Nc2ccc(F)c(C#CC3(O)CCNCC3)c21.Cl` [RO0282986-001], the potency estimated from few doses in the experiment on MAP2K6 (compound concentrations: 100 nM and 1000 nM (sheet 'Samples'), CATDS: 9.6893915598830205E-3) is 1500 nM.

Take `CC(C)Oc1ccc2c(-c3ccnc(Nc4ccc(N5CCN(C)CC5)cc4)n3)cnn2n1` [GW696155X]: the potency estimated from few doses in the experiment with LIMK1 (setting [1]) is 576 nM; in the experiment with NEK3 (setting [1]), 421 nM.

On to `CNCC#Cc1c(F)ccc2c1/C(=C/c1[nH]ccc1OC)C(=O)N2.Cl` [RO0281601-001], for which the potency estimated from few doses in the experiment on ACOX1 (CATDS: 2.54235943095352E-2) was 1140 nM.

Take `Cc1ccccc1C1=C(c2cn(C)c3ccccc23)C(=O)NC1=O` [RO0317612-000]: the potency estimated from few doses was 761 nM with ACOX1 (CATDS: 0.16885310198044201) and 529 nM in the experiment with PDXK (CATDS: 0.20460809182567499).

As for `Nc1nc(-c2ccc3c(N)n[nH]c3c2)cc(N2CCCC(NC(=O)c3ccccc3)C2)n1` (stereo not shown) [GSK2286775B], the potency estimated from few doses with MST1R (setting [1]) is 2250 nM.

Consider `O=C(Nc1n[nH]c2nc(-c3ccccc3O)ccc12)C1CC1` [SB-711880], for which, in the experiment on MAP2K6 (setting [1]), the potency estimated from few doses is 1810 nM.

Consider `Cl.Cl.NCC(NCc1ccc(-c2ccnc3[nH]ccc23)s1)c1ccccc1.NCC(NCc1ccc(-c2ccnc3[nH]ccc23)s1)c1ccccc1` (stereo not shown) [GSK1321565A], for which the potency estimated from few doses in the experiment with GRK6 (setting [1]) was 1600 nM.

For the molecule `CC(C)N1CC(=O)N(C)c2cnc(Nc3cccc(S(=O)(=O)CCN4CCOCC4)c3)nc21` [BI00009348], in the experiment on BMPR2 (CATDS: 7.5564324360796103E-2), the potency estimated from few doses is 646 nM.

Take `Cn1cc(C2=C(c3c(S(C)=O)n(C)c4ccccc34)C(=O)NC2=O)c2ccccc21` (stereo not shown) [RO0317379-000]: the potency estimated from few doses in the experiment with PDXK (CATDS: 0.122248811016512) is 1030 nM.

As for `Cc1occc1-c1nc(N)c(OC[C@@H](N)Cc2c[nH]c3ccccc23)cc1-c1cc2c(C)n[nH]c2cn1` [GSK1660450B], the potency estimated from few doses in the experiment with SIK3 (setting [1]) was 154 nM; in the experiment with TAOK3 (setting [1]) it was 76 nM; in the experiment with VDAC3 (setting [1]), 102 nM.
